Measurements published in PubChem BioAssay AID602393 (Broad Institute, 2012).
Screen size: about 350,000 compounds; about 7,000 (2%) were called active. Only a selection was taken, and actives are over-represented in it overall. A number with no mark means an inactive call. No stated cut-off is given here; in the data, active means activation above about 40%; inconclusive means no clear call, values can overlap the other calls; inactive means below that.

assay: raisers of Bmi1 knock-in reporter signal – mouse ES cells, Bmi1 luciferase knock-in, single point, esBAF inhibitor project, primary screen (AID 602393); details: 24 h, at 12.5 µM, active compounds read high, 100% = twice the neutral-well signal;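 further: 0% = median of the plate's neutral control wells and 100% = double that signal; a rise in the Bmi1 reporter signal indicates esBAF inhibition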

| SMILES | reporter increase |
| --- | --- |
| CNC[C@H]1Oc2cc(-c3ccc(C(=O)N(C)C)cc3)ccc2S(=O)(=O)N([C@@H](C)CO)C[C@@H]1C | 0.467% |
| CCCNC(=O)N(C)C[C@H]1Oc2cc(C3=CCCCC3)ccc2S(=O)(=O)N([C@H](C)CO)C[C@H]1C | -6.45% |
| Cc1cccc(CSc2nnc(C)c(=O)n2N)c1 | -7.26% |
| Cc1ccc(NC(=O)c2cc3ccccc3o2)cc1 | 52.9% (active) |
| C[C@@H]1CCCCO[C@@H](CN(C)Cc2ccncc2)[C@@H](C)CN([C@@H](C)CO)C(=O)c2cc(N(C)C)ccc2O1 | 1.32% |
| CC(=O)NC(c1cccc(F)c1)c1nc(-c2cccc(F)c2)cs1 (stereo not given) | 1.42% |
| COc1ccc([C@H]2CC(=O)C=C(c3ccc(C)cc3)C2)cc1 | 8.3% |
| O=C(c1cc(-c2ccc(O)cc2)on1)N1CCOCC1 | -6.48% |
| Cc1nc(N)sc1-c1ccccc1 | 0.609% |
| CC1CCN(C(=O)COC(=O)c2cc(S(=O)(=O)N3CCOCC3)ccc2Cl)CC1 | -5.57% |
| CCc1ccc(NC(=O)Nc2ccncc2)cc1 | 19.8% |
| CCC(=O)N1C[C@@H](C)[C@@H](OC)CN(C)C(=O)c2ccc(NC(=O)Nc3ccccc3)cc2OC[C@H]1C | 0.261% |
| COCC1CCN(C(=O)c2ccc3oc(Cc4ccccc4)nc3c2)C1 (stereo not given) | 22.8% |
| CO[C@H]1CN(C)C(=O)c2ccc(NC(=O)c3cc(C)on3)cc2OC[C@H](C)N(C)C[C@H]1C | -3.45% |
| COc1ccc(C2CC(c3ccccc3)=NN2C(=O)c2ccc(Cl)c([N+](=O)[O-])c2)cc1 (stereo not given) | -0.268% |
| O=C(Nc1ccc2c(c1)CCC2)c1ccc(Br)s1 | 21.7% |
| COc1ccc(-c2nnc(SCC(=O)c3cccs3)o2)c(OC)c1 | 78.8% (active) |
| CS(=O)(=O)Nc1ccc(C2=NN(S(C)(=O)=O)C(c3cccs3)C2)cc1 (stereo not given) | 58.2% (active) |
| COc1ccc2c(CC(=O)Nc3nnc(C4CC4)s3)coc2c1 | 4.79% |
| CCOC(=O)C1(CCOc2ccccc2)CCN(Cc2cc(OC)cc(OC)c2)CC1 | -7.06% |

| SMILES | reporter increase |
| --- | --- |
| CC(=O)Nc1ccc(S(=O)(=O)N(C)CC(=O)NCCC2=CCCCC2)cc1 | -5.82% |
| CC(C)NC(=O)COCc1cc(-c2ccc3c(c2)OCO3)on1 | 16.1% |
| COc1ccc(C(=O)Nc2ccc3c(c2)OCO3)cc1OC | 53.2% (active) |
| Cc1cccc(N2C(=O)SC(N(CC(=O)O)c3cccc(C)c3)C2=O)c1 (stereo not given) | 51.9% (active) |
| CNC(=O)C[C@H]1CC[C@H]2[C@@H](COc3ccc(NC(=O)c4cccc(OC)c4)cc3C(=O)N2C)O1 | 4.25% |
| COc1cccc(-c2cnc3c(c2)C(=O)N([C@@H](C)CO)C[C@@H](C)[C@H](CN(C)C(=O)CN(C)C)O3)c1 | 4.59% |
| CSc1ccccc1NC(=O)c1cc(Cl)sc1Cl | -9.78% |
| COc1ccc(/C=N/NC(=O)C2CC2)c(OC)c1OC | -5.72% |
| CCOC(=O)c1c(N)nn(C(=O)c2ccccc2)c1-c1ccccc1 | -1.4% |
| C[C@H]1CN([C@@H](C)CO)S(=O)(=O)c2ccc(-c3ccccc3)cc2O[C@H]1CN(C)C(=O)CC1CC1 | -0.183% |
| C[C@@H]1CN([C@@H](C)CO)C(=O)c2cc(NC(=O)Nc3ccc4c(c3)OCO4)ccc2O[C@@H](C)CCCCO[C@@H]1CN(C)C(=O)Nc1ccc2c(c1)OCO2 | 64.3% (active) |
| CO[C@@H]1CN(C)C(=O)c2cc(NC(=O)Nc3cccc(Cl)c3)ccc2OC[C@@H](C)N(C)C[C@@H]1C | -1.87% |
| C/C=C/c1ccc([C@H]2[C@@H](CO)N(C(=O)Cc3ccncc3)[C@@H]2CNC(C)=O)cc1 | -0.088% |
| Cc1ccc(-c2csc(NC(=O)c3cccs3)n2)cc1 | 53.5% (active) |
| CCn1nnc(NC(=O)c2c(OC)cccc2OC)n1 | 1.33% |
| Cc1ccc(S(=O)(=O)Nc2ccc3c(c2)C(=O)N([C@H](C)CO)C[C@@H](C)[C@H](CN(C)S(=O)(=O)c2cccs2)OCCCC[C@@H](C)O3)cc1 | 5.34% |
| N#C[C@H]1[C@@H](c2ccc(C3=CCCCC3)cc2)[C@@H](CO)N1C(=O)Cc1ccncc1 | 2.63% |
| CO[C@@H](CN(C)S(=O)(=O)c1ccc(F)cc1)[C@H](C)CN(C(=O)Nc1ccccc1F)[C@@H](C)CO | 7.4% |
| COc1ccc(C(=O)NC(=S)NNC(=O)CCc2ccccc2)cc1 | 50.7% (active) |
| O=C(C[C@@H]1CC[C@@H](NC(=O)C2CC2)[C@H](CO)O1)NCc1ccncc1 | -3.27% |

| SMILES | reporter increase |
| --- | --- |
| COC(=O)c1sc(NC(=O)c2csc3c2CCCC3)nc1C | 52.4% (active) |
| CN1c2ccc(-c3ccccc3F)cc2[C@H]2[C@H](CCN2C(=O)Nc2cc(F)ccc2F)[C@H]1CO | 7.83% |
| COc1ccc(CCNC(=O)c2cc(-c3ccc4c(c3)OCO4)on2)cc1OC | 0.657% |
| O=c1oc(-c2ccco2)nc2sc3c(c12)CCCCC3 | 57.3% (active) |
| COc1ccc(Cc2nnc(NC(=O)c3cc(OC)c(OC)c(OC)c3)s2)cc1OC | -8.39% |
| COc1ccc(S(=O)(=O)N[C@@H]2CC[C@@H](CC(=O)NCCc3ccccc3)O[C@@H]2CO)cc1 | 3.19% |
| COCC(=O)Nc1ccc2c(c1)OC[C@H](C)N(C(=O)c1ccccn1)C[C@@H](C)[C@H](OC)CN(C)C2=O | -4.41% |
| CO[C@@H]1CC[C@H]2CCN(C)C(=O)C[C@@H](c3ccccc3)CN(C)C(=O)c3cc(C#N)ccc3OC[C@@H]1O2 | 3.4% |
| COCC#Cc1cnc2c(c1)C(=O)N([C@@H](C)CO)C[C@@H](C)[C@@H](CN(C)C(=O)c1cccnc1)O2 | 3.33% |
| CCc1sc(C(=O)N2CCN(CC(=O)Nc3cccc(F)c3)CC2)cc1C | 79.7% (active) |
| N=c1c2c(-c3ccccc3)c(-c3ccccc3)n(Cc3ccccc3)c2ncn1CCCO | -11.6% |
| O=C(Nc1ccc(OCCO)cc1)c1csc([C@H]2C[C@H](O)[C@@H](CO)O2)n1 | 0.832% |
| O=C(CN1C(=O)COc2ccccc21)Nc1ccc(F)cc1 | 72.1% (active) |
| COc1ccc(/C=N/Nc2nc(-c3ccc(C)cc3)c(C#N)c(=O)[nH]2)cc1 | -5.86% |
| C[C@@H]1CN([C@@H](C)CO)S(=O)(=O)c2ccc(C#Cc3ccccc3F)cc2O[C@H]1CN(C)C(=O)c1ccc2c(c1)OCO2 | 0.756% |
| CO[C@@H]1CN(C)C(=O)c2cc(NC(=O)c3ccc(F)cc3)ccc2OC[C@H](C)NC[C@@H]1C | 2.56% |
| Cc1ccc(-c2csc(NC(=O)Cc3cccs3)n2)cc1C | 48.9% (active) |
| CC(Cc1cccs1)NC(=O)NC1CCCCC1 (stereo not given) | 17.1% |
| CO[C@H]1CN(C)C(=O)c2cc(NS(=O)(=O)CC(F)(F)F)ccc2OC[C@@H](C)N(Cc2nccs2)C[C@@H]1C | -3.43% |
| CO[C@@H]1CN(C)C(=O)c2cc(NC(=O)C3CCC3)ccc2OC[C@H](C)N(Cc2ccccn2)C[C@H]1C | 1.86% |
